From PubChem BioAssay
Rows were chosen to be rich in hits. Some 2.4% of all compounds tested hit in one or more screens of this group.
D2 PAM-1: positive allosteric modulators of human D2 dopamine receptor; AID 624464; DiscoveRx D2 beta-arrestin cells, luminescence, 90 min; 100% = 57 uM dopamine signal; P14416; 0.23% of 360,000 active; potentiation, % (concentration not given with the values); in the data active means potentiation above about 50%
Target sequence (P14416 whole entry, looked up): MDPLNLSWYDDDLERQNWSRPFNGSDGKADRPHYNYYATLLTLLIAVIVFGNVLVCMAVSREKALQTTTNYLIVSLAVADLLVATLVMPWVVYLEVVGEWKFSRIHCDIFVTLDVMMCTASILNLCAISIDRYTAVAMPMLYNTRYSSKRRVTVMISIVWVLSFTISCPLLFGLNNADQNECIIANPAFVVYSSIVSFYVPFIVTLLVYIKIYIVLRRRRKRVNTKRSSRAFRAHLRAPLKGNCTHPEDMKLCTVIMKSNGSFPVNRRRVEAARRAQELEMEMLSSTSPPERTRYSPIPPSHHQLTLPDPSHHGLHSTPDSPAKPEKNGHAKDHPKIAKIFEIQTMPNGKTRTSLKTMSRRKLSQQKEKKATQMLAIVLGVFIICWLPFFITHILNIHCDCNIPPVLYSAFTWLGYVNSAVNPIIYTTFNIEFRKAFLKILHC
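PathHunter D2 cells, attached overnight at 37 deg C, received compound in DMSO plus dopamine at EC20 (50 nM final) for 90 min at 37 deg C. Beta-arrestin recruitment was read as luminescence after 1 h with detection reagent at ambient temperature.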
D2 PAM-2: positive allosteric modulators of human D2 dopamine receptor. potentiation, % at 10 µM. P14416. HEK293 T-REx D2, calcium flux, EC20 dopamine potentiation. 0.34% of 340,000 active;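 active means potentiation over 3 SD above the plate norm, cut at about 30% in these data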
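Tetracycline-induced HEK293 T-REx cells force-coupled to calcium signalling expressed D2; compounds were pin-added after a 10 s baseline, read kinetically 180 s, then an EC20 dopamine challenge followed with a further 180 s calcium read.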
D2 ag-1: agonists of human D2 dopamine receptor. P14416. HEK293 T-REx D2 cells, calcium flux agonist mode. activation, % at 2 µM. 0.53% of 340,000 active. AID 485358;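 active means activation over 3 SD above normal in the single-dose calcium agonist read, cut at about 30% in these data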
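Agonism is scored from calcium flux in a force-coupled, inducible HEK293 cell line expressing D2, read kinetically for 180 s after compound addition against dopamine controls.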
D2 ag-2: agonists of human D2 dopamine receptor (beta-arrestin); 0.084% of 360,000 active; activation, % (test concentration not listed); P14416; DiscoveRx PathHunter D2 beta-arrestin, luminescence, 90 min; 100% = 57 uM dopamine signal; in the data active means activation above about 40%
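Agonist mode: compounds alone added to overnight-plated D2 PathHunter cells for 90 min at 37 C, with 57 uM final dopamine (EC100) defining full response. Beta-arrestin recruitment detected by chemiluminescent reagent, read after 1 h at ambient temperature.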
D2 antag: antagonists of human D2 dopamine receptor; 2% of 340,000 active; HEK293 TREx D2 cells, calcium flux, dopamine EC80; P14416; inhibition, % at 10 µM; in the data active means inhibition above about 30%; inactive means below that, where a call was filed
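Calcium mobilization kinetics were recorded at 1 s intervals in tetracycline-induced HEK293 T-REx D2 cells, first for 180 s after compound addition and then 180 s after EC80 dopamine.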
Hits are given with their value.

What do the screens show for `CCOC(=O)C1(CC2CC2)CCN(Cc2ccc(C(=O)OC)cc2)CC1`?
D2 PAM-1: inactive; D2 PAM-2: inactive; D2 ag-1: inactive; D2 ag-2: inactive; D2 antag: 71.8

How did Cn1c(=O)c2c(nc(Oc3cccc(Br)c3)n2C)n(C)c1=O do in these assays?
D2 PAM-1: inactive; D2 PAM-2: inactive; D2 ag-1: inactive; D2 ag-2: inactive; D2 antag: inactive

What do the screens show for `COc1ccc(/C=N/NC(=O)CNC(=O)/C=C/c2ccccc2OC)cc1`?
D2 PAM-1: inactive; D2 PAM-2: inactive; D2 ag-1: inactive; D2 ag-2: inactive; D2 antag: inactive

What do the screens show for `COc1ccc(NC(=O)/C(=C\c2ccc(OS(=O)(=O)c3ccc(C)cc3)cc2)NC(=O)c2ccccc2)cc1`?
D2 PAM-1: inactive; D2 PAM-2: 40; D2 ag-1: inactive; D2 ag-2: inactive; D2 antag: inactive

Results for COc1ccccc1N1CCN(Cc2cnc3ccc(Cl)cn23)CC1 ?
D2 PAM-1: inactive; D2 PAM-2: inactive; D2 ag-1: inactive; D2 ag-2: inactive; D2 antag: 55

How did CCOc1ccccc1C(=O)N(CCC(=O)OC)c1ccccn1 do in these assays?
D2 PAM-1: inactive; D2 PAM-2: inactive; D2 ag-1: inactive; D2 ag-2: inactive; D2 antag: inactive

How did COCC(=O)Nc1ccc(Nc2ccccc2)cc1 do in these assays?
D2 PAM-1: inactive; D2 ag-2: inactive

Results for O=C(CN1C(=O)COc2ccccc21)NCCCN1CCc2ccccc2C1 ?
D2 PAM-1: inactive; D2 PAM-2: inactive; D2 ag-1: inactive; D2 ag-2: inactive; D2 antag: 58

Results for Cc1cc(C)nc(/N=C(\N)Nc2ccc(S(=O)(=O)O)cc2)n1 ?
D2 PAM-1: inactive; D2 PAM-2: inactive; D2 ag-1: inactive; D2 ag-2: inactive; D2 antag: inactive

What do the screens show for `Cc1c(OCC(=O)N[C@@H](CSCc2ccccc2)C(=O)O)ccc2c3c(c(=O)oc12)CCC3`?
D2 PAM-1: inactive; D2 PAM-2: inactive; D2 ag-1: inactive; D2 ag-2: inactive; D2 antag: 31

Results for CCOc1ccccc1NC(=O)CN1CCc2ccccc2C1 ?
D2 PAM-1: inactive; D2 PAM-2: inactive; D2 ag-1: inactive; D2 ag-2: inactive; D2 antag: inactive

What do the screens show for `Cn1c(NCC(O)c2ccccc2)nc2c1c(=O)n(Cc1ccc(Cl)c(Cl)c1)c(=O)n2C` (centres undefined)?
D2 PAM-1: 54; D2 ag-2: inactive

How did COc1cc2c(cc1OC)CN(C(=O)CSc1nc(C)cc(C)c1C#N)CC2 do in these assays?
D2 PAM-1: inactive; D2 PAM-2: 34; D2 ag-1: inactive; D2 ag-2: inactive; D2 antag: inactive

Results for Cc1ccc(OCc2cc(C(=O)N(C)Cc3nccn3C)no2)cc1C ?
D2 PAM-1: inactive; D2 PAM-2: inactive; D2 ag-1: inactive; D2 ag-2: inactive; D2 antag: inactive

How did Cn1c(=O)c2sccc2n(CC(=O)NCCC2=CCCCC2)c1=O do in these assays?
D2 PAM-1: inactive; D2 PAM-2: inactive; D2 ag-1: inactive; D2 ag-2: inactive; D2 antag: inactive

What do the screens show for `Cc1cc(C)[n+](-c2ccc(F)cc2)c2[nH]c(=O)[nH]c(=O)c12`?
D2 PAM-1: inactive; D2 PAM-2: inactive; D2 ag-1: inactive; D2 ag-2: inactive; D2 antag: inactive

What do the screens show for `O=C(CSc1nccn1-c1ccc(F)cc1)Nc1ccc2c(c1)OCO2`?
D2 PAM-1: inactive; D2 PAM-2: 39; D2 ag-1: inactive; D2 ag-2: inactive; D2 antag: inactive

Results for CC(C)COc1ccc(-c2nnc(-c3ccco3)o2)cc1 ?
D2 PAM-1: inactive; D2 PAM-2: 30; D2 ag-1: inactive; D2 ag-2: inactive; D2 antag: inactive

How did CCOC(=O)C1(CC2CC2)CCN(C(=O)c2cc(OC)nc3ccccc23)CC1 do in these assays?
D2 PAM-1: inactive; D2 PAM-2: inactive; D2 ag-1: inactive; D2 ag-2: inactive; D2 antag: inactive

Results for COc1ccc(NC(=O)CNC(=O)Cc2ccccc2)cc1 ?
D2 PAM-1: inactive; D2 PAM-2: 32; D2 ag-1: inactive; D2 ag-2: inactive; D2 antag: inactive

How did Cc1ccc(NC(=O)c2ncn(CCCN3CCN(c4ccccn4)CC3)n2)cc1C do in these assays?
D2 PAM-1: inactive; D2 ag-2: inactive

Results for Cc1cc(C(=O)NC2CCCC2)c2ccccc2n1 ?
D2 PAM-1: inactive; D2 PAM-2: inactive; D2 ag-2: inactive

How did Cc1ccc(C(=O)NNC(=S)NC(=O)c2ccc(Cl)cc2Cl)cc1 do in these assays?
D2 PAM-1: inactive; D2 PAM-2: inactive; D2 ag-1: 70; D2 ag-2: inactive; D2 antag: inactive

What do the screens show for `COc1cc(NC(=O)Nc2nc(C(N)C3CCCCC3)cs2)cc(OC)c1OC` (centres undefined)?
D2 PAM-1: inconclusive; D2 ag-2: 109

How did Cc1cc2c(cc1[N+](=O)[O-])NC(CNC(C)C)CC2 (centres undefined) do in these assays?
D2 PAM-1: inactive; D2 PAM-2: inactive; D2 ag-1: inactive; D2 ag-2: inactive; D2 antag: 65

What do the screens show for `COc1ccc(OC)c(CN2CCN(Cc3cccc4ccccc34)CC2)c1`?
D2 PAM-1: inactive; D2 PAM-2: inactive; D2 ag-1: inactive; D2 ag-2: inactive; D2 antag: 71

Results for Cn1c(=O)c2ccccc2n(CC(=O)NCCC2=CCCCC2)c1=O ?
D2 PAM-1: inactive; D2 PAM-2: inactive; D2 ag-1: inactive; D2 ag-2: inactive; D2 antag: 41

How did CCSc1ncc(C#N)c(=O)[nH]1 do in these assays?
D2 PAM-1: inactive; D2 PAM-2: inactive; D2 ag-1: inactive; D2 ag-2: inactive; D2 antag: inactive

What do the screens show for `COc1cc(OC)c2c(-c3ccccc3)cc(=O)oc2c1C(CC(=O)N1CCN(c2ccccc2)CC1)c1ccc2c(c1)OCO2` (centres undefined)?
D2 PAM-2: inactive; D2 ag-1: inactive; D2 antag: inactive

How did CCCC(CCC)C(=O)NC1CCN(Cc2ccccc2)CC1 do in these assays?
D2 PAM-1: inactive; D2 PAM-2: inactive; D2 ag-1: inactive; D2 ag-2: inactive; D2 antag: inactive

How did O=C(COC(=O)C1CCN(c2ccc(C(F)(F)F)cn2)CC1)NCc1cccc(Cl)c1 do in these assays?
D2 PAM-1: inactive; D2 PAM-2: inactive; D2 ag-1: inactive; D2 ag-2: inactive; D2 antag: 34

What do the screens show for `CN(CC(=O)Nc1ccc(S(=O)(=O)N2CCCC2)cc1)Cc1ccc(Cl)cc1Cl`?
D2 PAM-1: 64; D2 PAM-2: inactive; D2 ag-1: inactive; D2 ag-2: inconclusive; D2 antag: inactive

Results for CCOC(=O)CC(NC(=O)Cn1nnc(-c2ccccc2F)n1)c1ccc(OC)cc1 (centres undefined) ?
D2 PAM-1: inactive; D2 PAM-2: inactive; D2 ag-1: inactive; D2 ag-2: inactive; D2 antag: inactive

How did CCc1ccc(NC(=O)COC(=O)CCCC2=NS(=O)(=O)c3ccccc3N2)cc1 do in these assays?
D2 PAM-1: inactive; D2 PAM-2: inactive; D2 ag-1: inactive; D2 ag-2: inactive; D2 antag: inactive
